Active and inactive are the calls of the source. Rule for the calls: active = hit-call score of the fitted dose curve at least 0.9, where 1 is the maximum; inactive = score below 0.9.

As usually defined, the AC50 is the concentration at which the activity in the assay is half-maximal.

A short description of the assay: ATG_NFI_CIS: Attagene CIS-FACTORIAL HepG2 Assay for human Nuclear Factor I (NFI) (AID 2282989). The conditions noted are these: HepG2 cis-regulatory reporter, NFI response element transcription; actives raise or lower the signal. As to the method: ATG_CIS is a cell-based, multiplexed-readout assay that uses HepG2, a human liver cell line, with measurements taken at 24 hours after chemical dosing in a 24-well plate.ATG_NFI_CIS is one of 52 assay component(s) measured or calculated from the ATG_CIS assay. It is designed to make measurements of mRNA induction, a form of inducible reporter, as detected with fluorescence intensity signals by Reverse transcription polymerase chain reaction (RT-PCR) and Capillary electrophoresis technology.Data from the assay component ATG_NFI_CIS was analyzed into 1 assay endpoint. This assay endpoint, ATG_NFI_CIS, was analyzed with bidirectional fitting relative to DMSO as the negative control and baseline of activity. Using a type of inducible reporter, measures of mRNA for gain or loss-of-signal activity can be used to understand the reporter gene at the transcription factor-level as they relate to the gene NFIA. Furthermore, this assay endpoint can be referred to as a primary readout, because this assay has produced multiple assay endpoints where this one serves a reporter gene function. To generalize the intended target to other relatable targets, this assay endpoint is annotated to the dna binding intended target family, where the subfamily is nuclear factor I.
Human liver HepG2 cells are transiently transfected with multiple reporter transcription units (MRTUs) in 6-well plates using FuGene 6 reagent (Roche; 3 ml FuGene/1 mg DNA). The MRTU constructs are regulated by a cis-regulating element (promoter). […] A major difference between the CIS and TRANS system is that in CIS activities of endogenous TFs are measured, whereas the TRANS assay evaluates changes in activities of exogenous, chimeric NR-Gal4 proteins. […] At the end of 24 hour incubation, total RNA was isolated using TriZol reagent (Invitrogen). The isolated RNA is then reverse-transcribed using oligo(dT) primer and Mo-MLV reverse transcriptase (Invitrogen) with DNAse I (Ambion) treatment for 30 min. The one-tenth of the produced cDNA was amplified by PCR using Taq DNA polymerase (Invitrogen) and two reporter sequence-specific primers. The PCR products were fluorescently labeled by primer extension with 6-arboxyfluorescein (6-FAM) 5'-labeled reporter sequence-specific primer (2 min at 95 C, 20 s at 68 C and 10 min at 72 C) and these products were digested with 5U of HpaI (New England Biolabs) for 2h at 37 C. The fragments were purified using Qiaquick PCR columns (Qiagen), analyzed on an ABI 3130xL genetic analyzer (Applied Biosystems) with peak positions identified by using a set of X-rhodamine (ROX)-labeled MapMarker1000 molecular weight standards (BioVentures). The raw capillary electrophoresis data was processed using Attagraph software (Attagene).
`CCOP(=S)(Oc1cnc(C(C)(C)C)nc1)OC(C)C` (stereo not given): the compound was called inactive. As to `S=C1NCCN1`, the compound was classed as inactive.

`CC1=NNC(=O)N(/N=C/c2cccnc2)C1`: the result was inactive. Take `CCCCN(CC)c1c([N+](=O)[O-])cc(C(F)(F)F)cc1[N+](=O)[O-]`: the outcome was inactive. Same read-out and setting: the same measure for `COP(=O)(NC(C)=O)SC` (stereo not given): “inactive”. For `CC(COc1ccc(Oc2ccccc2)cc1)Oc1ccccn1` (stereo not given), the call was inactive.

On to `C[Si](Cn1cncn1)(c1ccc(F)cc1)c1ccc(F)cc1`, for which the outcome was inactive. Same read-out and setting: the same measure for `CC(C)=CC1C(C(=O)OCN2C(=O)C3=C(CCCC3)C2=O)C1(C)C` (stereo not given): “inactive”; for `CNc1cnn(-c2cccc(C(F)(F)F)c2)c(=O)c1Cl`: “inactive”; for `C=C(C)[C@H]1Cc2c(ccc3c2O[C@@H]2COc4cc(OC)c(OC)cc4[C@@H]2C3=O)O1`: “inactive”. On the same count and under the same terms, the same measure for `CCOP(=S)(OCC)Oc1ccc2c(C)c(Cl)c(=O)oc2c1`: “inactive”; for `CN(C)NC(=O)CCC(=O)O`: “inactive”; for `CN1COCN(Cc2cnc(Cl)s2)C1=N[N+](=O)[O-]`: “inactive”. Same read-out and setting: in the case of `CCOP(=S)(OCC)Oc1cc(C)nc(C(C)C)n1` it was “inactive”; in that of `CCc1cccc(C)c1N(C(=O)CCl)C(C)COC` (stereo not given), “inactive”. On to `Nc1c(Cl)cc([N+](=O)[O-])cc1Cl`, for which the AC50 was 50 µM (active). Regarding `CC(Oc1cccc(Cl)c1)C(=O)O` (stereo not given), the compound was classed as inactive. Still for that read-out and setting: in the case of `Cc1nn(-c2cc(NS(C)(=O)=O)c(Cl)cc2Cl)c(=O)n1C(F)F` it was “inactive”.

In the case of `Cc1cc(C2CC2)nc(Nc2ccccc2)n1`, the AC50 was 29.3 µM (active).

As for `O=[N+]([O-])c1cc(C(F)(F)F)c(Cl)c([N+](=O)[O-])c1Nc1ncc(C(F)(F)F)cc1Cl`, the outcome was inactive.

For the compound `CCC(=O)Nc1ccc(Cl)c(Cl)c1`, the AC50 is 10.5 µM (active).

`CSc1nc(NC(C)C)nc(NC(C)C)n1`: the call was inactive. Turning to `CC1(C(=O)Nc2ccc(O)c(Cl)c2Cl)CCCCC1`, the outcome was inactive.

`CC(=NC#N)N(C)Cc1ccc(Cl)nc1`: the result was inactive. Same read-out and setting: in the case of `FC(F)C(F)(F)OCC(Cn1cncn1)c1ccc(Cl)cc1Cl` (stereo not given) it was “inactive”; in that of `COP(=O)(OC)SCn1c(=O)oc2cc(Cl)cnc21`, “inactive”.

Regarding `CCOC(=O)CC(SP(=O)(OC)OC)C(=O)OCC` (stereo not given), the result was inactive. In the case of `Nc1nc(N)nc(NC2CC2)n1`, the call was inactive.

As to `N#CSCSC#N`, the outcome was inactive. As for `CN(C)[C@@H]1C(=O)C(C(N)=O)=C(O)[C@@]2(O)C(=O)C3=C(O)c4c(O)cccc4[C@@](C)(O)[C@H]3[C@H](O)[C@@H]12`, the outcome was inactive. In the case of `O=C(O)c1cc(Oc2ccc(C(F)(F)F)cc2Cl)ccc1[N+](=O)[O-]`, the compound was classed as inactive. With `CCC(CC)Nc1c([N+](=O)[O-])cc(C)c(C)c1[N+](=O)[O-]`, the outcome was inactive.

As for `CCCOCC(=Nc1ccc(Cl)cc1C(F)(F)F)n1ccnc1`, the outcome was inactive. On the same count and under the same terms, in the case of `COc1cc(OC)nc(Sc2cccc(Cl)c2C(=O)O)n1` it was “inactive”. `C#CCC1=C(C)C(OC(=O)C2C(C=C(C)C)C2(C)C)CC1=O` (stereo not given): the half-maximal activity concentration (AC50) is 80 µM (active). Consider `CCOP(=O)(SC(C)CC)N1CCSC1=O` (stereo not given), for which the compound was classed as inactive. On to `CCNc1nc(Cl)nc(NC(C)(C)C#N)n1`, for which the compound was classed as inactive. The same measure, in the same setting: in the case of `CCCCOC(=O)[C@@H](C)Oc1ccc(Oc2ccc(C#N)cc2F)cc1` it was “inactive”. On the same count and under the same terms, the same measure for `CCOC(=O)COc1cc(-c2nn(C)c(OC(F)F)c2Cl)c(F)cc1Cl`: “inactive”.

For the compound `C[N+]1(C)CCCCC1`, the call was inactive.

The values above are taken from PubChem BioAssay (EPA / NIEHS).
